In PubChem BioAssay (EPA / NIEHS):
Where “and” joins values, the source holds several entries; their conditions need not be identical. Identical values can stand only once. Where a structure was tested more than once in an assay, its records may differ in their call. Calls of active or inactive are those of the source. The calls were made as follows: active = hit-call score of the fitted dose curve at least 0.9, where 1 is the maximum; inactive = score below 0.9.

Assays:
[1] = read-out: Interleukin-8 (IL8), CXCL8 (gene 3576); experiment: BSK_BE3C_IL8: BioMAP Diversity Plus: BE3C Assay for Interleukin-8 (IL8) Biomarker Activity (AID 2284280); settings: primary human bronchial epithelial cells
Outline: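 IL-8 signal gain, normalised to DMSO vehicle, was scored after a 24 h chemical exposure of primary human bronchial epithelial cells, with detection by ELISA.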

[2] = read-out: Epidermal growth factor receptor (EGFR), EGFR (gene 1956); experiment: BSK_BE3C_EGFR: BioMAP Diversity Plus: BE3C Assay for Epidermal growth factor receptor (EGFR) Biomarker Activity (AID 2284281); settings: primary human bronchial epithelial cells
Outline: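 Compound is added to human bronchial epithelial cells, cells incubate 24 h, then EGFR is detected by ELISA. Values reflect positive-direction fitting relative to DMSO.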

KRT18 (gene 3875) = experiment: BSK_BE3C_Keratin818: BioMAP Diversity Plus: BE3C Assay for Keratin 818 Biomarker Activity (AID 2284282); settings: primary human bronchial epithelial cells
Outline: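 Chemicals are added to human lung bronchial epithelial primary cells (BE3C system) and incubated 24 h. Keratin 8/18 is then measured by ELISA, with parallel SRB total-protein staining gauging overt cytotoxicity.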

[3] = read-out: Matrix Metallopeptidase 9 (MMP9), MMP9 (gene 4318); experiment: BSK_BE3C_MMP9: BioMAP Diversity Plus: BE3C Assay for Matrix Metallopeptidase 9 (MMP9) Biomarker Activity (AID 2284283); settings: primary human bronchial epithelial cells
Outline: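 Cells were dosed, incubated 24 h, then assayed for MMP-9 by ELISA; activity was fitted upward against DMSO. The system used human lung primary bronchial epithelial cells, with SRB total-protein staining run alongside for cytotoxicity.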

[4] = read-out: Plasminogen activator inhibitor-1 (PAI1), SERPINE1 (gene 5054); experiment: BSK_CASM3C_PAI1: BioMAP Diversity Plus: CASM3C Assay for Plasminogen activator inhibitor-1 (PAI1) Biomarker Activity (AID 2284284); settings: primary human coronary artery smooth muscle cells;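 also: PAI-1 protein level measured by ELISA 24 h after dosing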
[5] = read-out: Monocyte Chemoattractant Protein-1 (MCP1), CCL2 (gene 6347); experiment: BSK_hDFCGF_MCP1: BioMAP Diversity Plus: hDFCGF Assay for Monocyte Chemoattractant Protein-1 (MCP1) Biomarker Activity (AID 2284285); settings: primary human foreskin fibroblasts
Outline: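 Human foreskin fibroblasts (hDFCGF system) were exposed to compound and secreted MCP-1 was measured by ELISA after 24 hours. Activity was fitted relative to DMSO. Cytotoxicity was checked by SRB total-protein staining in parallel cultures.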

[6] = read-out: Vascular cell adhesion molecule 1 (VCAM1), VCAM1 (gene 7412); experiment: BSK_IMphg_VCAM1: BioMAP Diversity Plus: IMphg Assay for Vascular cell adhesion molecule 1 (VCAM1) Biomarker Activity (AID 2284286); settings: primary human endothelial cells with macrophages
Outline: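 Human venular endothelial cells co-cultured with macrophages; VCAM-1 quantified by ELISA 24 h after dosing, fitted in the positive direction against DMSO. Cytotoxicity was checked in parallel cultures by SRB total-protein staining (0.1% SRB after 10% TCA fixation, 560 nm).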

[7] = read-out: Intercellular Adhesion Molecule 1 (ICAM1), ICAM1 (gene 3383); experiment: BSK_hDFCGF_ICAM1: BioMAP Diversity Plus: hDFCGF Assay for Intercellular Adhesion Molecule 1 (ICAM1) Biomarker Activity (AID 2284287); settings: primary human foreskin fibroblasts
Outline: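 Primary human foreskin fibroblasts (hDFCGF system) dosed with chemical; ICAM-1 quantified by ELISA at 24 h relative to DMSO. Parallel SRB total-protein staining to assess overt cytotoxicity.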

CD40, CD40 (gene 958) = experiment: BSK_IMphg_CD40: BioMAP Diversity Plus: IMphg Assay for CD40 Biomarker Activity (AID 2284288); settings: primary human endothelial cells with macrophages
Outline: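 Venular endothelial cells co-cultured with macrophages (human primary), CD40 measured by ELISA 24 h after dosing. Positive-direction fit vs DMSO baseline; cytotoxicity tracked by SRB total-protein staining in parallel cultures.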

[8] = read-out: TIMP metallopeptidase inhibitor 2 (TIMP2), TIMP2 (gene 7077); experiment: BSK_hDFCGF_TIMP2: BioMAP Diversity Plus: hDFCGF Assay for TIMP metallopeptidase inhibitor 2 (TIMP2) Biomarker Activity (AID 2284289); settings: primary human foreskin fibroblasts
Outline: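 Primary human foreskin fibroblasts in the hDFCGF system, dosed for 24 h; TIMP-2 level measured by ELISA, fitted in the positive direction against DMSO; cytotoxicity checked in parallel by sulforhodamine B total protein staining.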

[9] = read-out: Interleukin-1 alpha (IL1a), IL1A (gene 3552); experiment: BSK_IMphg_IL1a: BioMAP Diversity Plus: IMphg Assay for Interleukin-1 alpha (IL1a) Biomarker Activity (AID 2284290); settings: primary human endothelial cells with macrophages
Outline: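 Human venular endothelial cells co-cultured with macrophages, IMphg system. IL-1α is measured by ELISA 24 h after dosing and fitted in the positive direction against DMSO. Cytotoxicity is assessed by SRB staining of parallel cultures.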

[10] = read-out: E-selectin (Homo sapiens) (UniProt P16581); experiment: BSK_IMphg_ESelectin: BioMAP Diversity Plus: IMphg Assay for Eselectin Biomarker Activity (AID 2284291); settings: primary human endothelial cells with macrophages
Outline: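 Human venular endothelial cell–macrophage co-culture, E-selectin measured by ELISA 24 h after chemical dosing. Signal fitted in the positive direction against DMSO as negative control and baseline.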

[11] = BSK_IMphg_SRB: Viability Assessment in the BioMAP Diversity Plus: IMphg Assay (AID 2284292); settings: primary human endothelial cells with macrophages;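 also: measured one day after compound addition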
Outline: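 Human venular endothelial cells with macrophages, 24 h after chemical dosing; total protein by 0.1% SRB staining after 10% TCA fixation, read at 560 nm. Positive-direction fitting versus DMSO baseline.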

[12] = read-out: Macrophage colony-stimulating factor (MCSF), CSF1 (gene 1435); experiment: BSK_IMphg_MCSF: BioMAP Diversity Plus: IMphg Assay for Macrophage colony-stimulating factor (MCSF) Biomarker Activity (AID 2284293); settings: primary human endothelial cells with macrophages
Outline: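 Co-culture of human venular endothelial cells and macrophages, 24 hours of chemical exposure. M-CSF quantified by ELISA, with parallel SRB total-protein staining for cytotoxicity; activity fitted relative to DMSO.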

[13] = read-out: Interleukin-10 (IL10), IL10 (gene 3586); experiment: BSK_IMphg_IL10: BioMAP Diversity Plus: IMphg Assay for Interleukin-10 (IL10) Biomarker Activity (AID 2284294); settings: primary human endothelial cells with macrophages
Outline: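 Human venular endothelial cells cocultured with macrophages, dosed 24 h; IL-10 measured by ELISA, activity relative to DMSO. Cytotoxicity assessed in parallel cultures by sulforhodamine B total-protein staining.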

[14] = BSK_IMphg_SRB.Mphg: Macrophage Viability Assessment in the BioMAP Diversity Plus: IMphg Assay (AID 2284295); settings: primary human endothelial cells with macrophages
Outline: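 Venular endothelial cells co-cultured with macrophages, read 24 h after dosing. Total protein measured by 0.1% SRB staining after 10% TCA fixation, absorbance at 560 nm. Fitted in positive direction against DMSO baseline.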

[15] = read-out: Thrombomodulin, THBD (gene 7056); experiment: BSK_LPS_Thrombomodulin: BioMAP Diversity Plus: LPS Assay for Thrombomodulin Biomarker Activity (AID 2284296); settings: primary human HUVEC with PBMC
Outline: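 Human umbilical vein endothelial cells co-cultured with PBMC and stimulated with LPS; cell-surface thrombomodulin measured by ELISA 24 hours after compound. Gain or loss versus DMSO; cytotoxicity checked by SRB staining in parallel cultures.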

[16] = IUF_NPC2c_oligodendrocyte_migration_120hr: Leibniz Research Institute for Environmental Medicine (IUF) 120-hour Neural Progenitor Cell Migration Assay for Oligodendrocyte Migration (NPC2c) (AID 2284297);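 also: O4-positive oligodendrocyte migration distance divided by radial glia migration distance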
Outline: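 Primary hNPC spheres migrating on extracellular matrix, exposed five days to a 7-point dilution series with solvent control. Oligodendrocyte migration was scored by high-content imaging of O4 immunostaining and expressed relative to radial glia distance.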

[17] = IUF_NPC2a_radial_glia_migration_120hr: Leibniz Research Institute for Environmental Medicine (IUF) 120-hour Neural Progenitor Cell Migration Assay for Radial Glia Migration (NPC2a) (AID 2284298)
Outline: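 In this multiplexed test, fetal hNPC spheres migrate radially on poly-D-lysine/laminin in N2 medium (37C, 5% CO2, pH 7.2-7.6) under continuous compound exposure over five days. Migration is scored at 120 h from automated Hoechst nuclear imaging.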

[18] = IUF_NPC2a_radial_glia_migration_72hr: Leibniz Research Institute for Environmental Medicine (IUF) 72-hour Neural Progenitor Cell Migration Assay for Radial Glia Migration (NPC2a) (AID 2284299)
Outline: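 Primary hNPC spheres, fetal brain GW 16-19, on PDL/laminin; DMEM/F12 3:1 + 1% N2. Compound dosed day 0, 7 conc. + SC, half-medium refresh day 3. 72 h brightfield, migration distance core-to-front (um), 4 directions averaged.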

Measured: AC50

E-selectin (Homo sapiens), sequence (P16581 whole entry, looked up): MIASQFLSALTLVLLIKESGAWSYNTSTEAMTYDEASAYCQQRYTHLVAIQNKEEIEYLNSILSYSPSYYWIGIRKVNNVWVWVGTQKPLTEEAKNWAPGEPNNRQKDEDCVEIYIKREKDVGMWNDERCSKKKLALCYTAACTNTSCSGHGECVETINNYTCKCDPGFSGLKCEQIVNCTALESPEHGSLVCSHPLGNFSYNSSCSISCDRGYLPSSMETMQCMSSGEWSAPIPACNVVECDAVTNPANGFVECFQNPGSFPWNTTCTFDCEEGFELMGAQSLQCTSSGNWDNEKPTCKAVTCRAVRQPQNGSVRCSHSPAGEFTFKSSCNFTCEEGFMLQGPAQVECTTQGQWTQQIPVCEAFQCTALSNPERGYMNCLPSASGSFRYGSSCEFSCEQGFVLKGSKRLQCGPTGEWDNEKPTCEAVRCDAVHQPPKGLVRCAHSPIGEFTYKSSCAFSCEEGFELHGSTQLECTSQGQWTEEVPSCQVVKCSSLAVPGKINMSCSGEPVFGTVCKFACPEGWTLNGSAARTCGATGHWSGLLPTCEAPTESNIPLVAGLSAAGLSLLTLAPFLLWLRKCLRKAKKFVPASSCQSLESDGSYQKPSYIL

O=C(O)C(F)(F)C(F)(F)C(F)(F)C(F)(F)C(F)(F)F
not listed: [16] | [17] | [18]
inactive: all other assays above

O=C(O)C(F)(F)C(F)(F)C(F)(F)C(F)(F)C(F)(F)C(F)(F)C(F)(F)C(F)(F)C(F)(F)F
inactive: [2] | KRT18 (gene 3875) | [4] | [9] | [12]
active: [1] 10.1 µM and 14.2 µM | [2] 7.27 µM | KRT18 (gene 3875) 14.5 µM | [3] 15.1 µM and 17.4 µM | [5] 56.1 µM and 56.6 µM | [6] 54.8 µM and 26.9 µM | [7] 49.8 µM and 49 µM | CD40, CD40 (gene 958) 45.9 µM and 42.3 µM | [8] 11.2 µM and 19.7 µM | [10] 47.6 µM and 50.2 µM | [11] 53.8 µM and 46.6 µM | [13] 49.6 µM and 45.5 µM | [14] 44.9 µM and 46.2 µM | [15] 51.4 µM and 54.9 µM

CO/C=C(/C(=O)OC)c1ccccc1COc1cccc(C(F)(F)F)n1
active: [16] 34.6 µM | [17] 33 µM | [18] 50 µM

O=S(=O)(O)C(F)(F)C(F)(F)C(F)(F)C(F)(F)C(F)(F)C(F)(F)F
inactive: [1] | [2] | KRT18 (gene 3875) | [3] | [4] | [5] | [6] | [7] | CD40, CD40 (gene 958) | [8] | [9] | [10] | [11] | [12] | [14] | [15] | [16] | [17] | [18]
active: [10] 37.6 µM | [13] 46.3 µM and 19 µM

C=CC(N)=O
inactive: [16] | [17] | [18]

CCOP(=S)(OCC)SCSC(C)(C)C
inactive: [16] | [17] | [18]

COc1ccc(O)c(C(C)(C)C)c1
inactive: [1] | [2] | KRT18 (gene 3875) | [3] | [4] | [5] | [7] | [8] | [15]

O=C(O)C(F)(F)C(F)(F)C(F)(F)C(F)(F)C(F)(F)C(F)(F)C(F)(F)C(F)(F)F
inactive: [2] | [4] | [5] | [6] | [7] | [8] | [9] | [10] | [11] | [12] | [14] | [15]
active: [1] 23.3 µM and 24.3 µM | KRT18 (gene 3875) 30 µM and 47.6 µM | [3] 54 µM and 56.6 µM | [6] 30 µM | CD40, CD40 (gene 958) 30 µM and 44.9 µM | [11] 44.9 µM | [13] 39 µM and 21.3 µM | [14] 18 µM

O=S(=O)(O)C(F)(F)C(F)(F)C(F)(F)C(F)(F)F
inactive: all assays above

NS(=O)(=O)C(F)(F)C(F)(F)C(F)(F)C(F)(F)C(F)(F)C(F)(F)C(F)(F)C(F)(F)F
inactive: [4] | [12] | [15]
active: [1] 24.3 µM and 11.4 µM | [2] 25.1 µM and 38 µM | KRT18 (gene 3875) 46.9 µM and 48 µM | [3] 30 µM | [5] 21.7 µM and 17.3 µM | [6] 47.3 µM and 56.6 µM | [7] 12.1 µM and 15.7 µM | CD40, CD40 (gene 958) 31.8 µM and 25.7 µM | [8] 53.9 µM and 52.3 µM | [9] 53.6 µM and 52.9 µM | [10] 39.9 µM and 30 µM | [11] 51 µM and 48.3 µM | [12] 30 µM | [13] 48.2 µM and 47.2 µM | [14] 43.4 µM and 48.1 µM | [15] 14.5 µM
